Laboratory results: PubChem BioAssay (NCATS)
“And” between values parts separate entries of the source, which are not always exact repeats. Equal values may be shown once. Inconclusive results are not listed. A call without a number means that no potency is given here. Values without a mark were called inactive. The source made the active and inactive calls. The call rests on the fitted dose curve; in most records, active means well fitted curve in the direction sought with a large enough effect; inconclusive means small, poorly fitted or top-dose-only effect, or another doubt; inactive means no such curve, though single readings can be large; an effect the other way counts as inactive or inconclusive. Bridge positions count the residues as written; N and C are the ends. Square brackets hold non-standard residues; d marks the D form. Peptide text beside a SMILES is read from it. * marks the point of attachment. ξ: configuration not given here. Octanoyl(6-Me) = CCC(C)CCCCC(=O)*; ξThr(3R) = C[C@@H](O)C(N)C(=O)O; dDab = NCC[C@@H](N)C(=O)O; Dab = NCC[C@H](N)C(=O)O

What was measured:
[1] = Viability qHTS for spleen associated tyrosine kinase inhibitor (SYKi) naive MV4-11 cells (AID 1963823); further: nearly all actives have a fitted effect of over 40% in size
Outline: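 CellTiter-Glo luminescence, 10 min room-temperature incubation, gave viability. Cells: naive MV4-11 (500/well), treated 72 hr at 37 C, 5% CO2.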

[2] = Viability qHTS for spleen associated tyrosine kinase inhibitor (SYKi) drug resistant MV4-11 cells (AID 1963824); further: nearly all actives have a fitted effect of over 35% in size
Outline: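 SYK inhibitor-resistant MV4-11 AML cells, 500 per well, added to predispensed compounds and incubated 72 hr at 37 C, 5% CO2. Viability measured by CellTiter-Glo luminescence after 10 min at room temperature.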

[3] = Quantitative highthroughput screen to assess conditional lethalithy of NOMO1 cells grown in RPMI1640 with untreated serum (RPMI+s) (AID 1963876); further: nearly all actives have a fitted effect of over 35% in size
Outline: (§1)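 Each medium arm—HPLM with 10% dialyzed FBS, or RPMI1640 with 5 mM glucose and 10% untreated or dialyzed FBS—was screened against an 11-point, 3-fold compound titration for 48 h at 37 °C, with CellTiter-Glo luminescence as endpoint.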

[4] = Quantitative highthroughput screen to assess conditional lethalithy of NOMO1 cells grown in RPMI1640 with dialyzed fetal bovine serum (RPMI+ds) (AID 1963877); further: nearly all actives have a fitted effect of over 30% in size; on Viability: series mostly up to about 46 µM
Outline: as §1

[5] = Quantitative highthroughput screen to assess conditional lethalithy of NOMO1 cells grown in Human Plasma-Like Medium with dialyzed fetal bovine serum (HPLM+ds) (AID 1963878); further: nearly all actives have a fitted effect of over 35% in size
Outline: as §1

[6] = Quantitative highthroughput screen to assess conditional lethalithy of P12 Ichikawa cells grown in Human Plasma-Like Medium with dialyzed fetal bovine serum (HPLM+ds) (AID 1963879); settings: Potency: viability; further: nearly all actives have a fitted effect of over 35% in size; on Viability: series mostly up to about 46 µM
Outline: as §1

[7] = Quantitative highthroughput screen to assess conditional lethalithy of P12 Ichikawa cells grown in RPMI1640 with dialyzed fetal bovine serum (RPMI+ds) (AID 1963880); settings: Potency: P12-Ichikawa viability; further: nearly all actives have a fitted effect of over 35% in size
Outline: as §1

[8] = Quantitative highthroughput screen to assess conditional lethalithy of P12 Ichikawa cells grown in RPMI1640 with untreated serum (RPMI+s) (AID 1963881); settings: Potency: viability; further: nearly all actives have a fitted effect of over 35% in size; on Viability: series mostly up to about 46 µM
Outline: as §1

[9] = Quantitative highthroughput screen to assess conditional lethalithy of SEM cells grown in Human Plasma-Like Medium with dialyzed fetal bovine serum (HPLM+ds) (AID 1963882); further: nearly all actives have a fitted effect of over 35% in size; on Viability: series mostly up to about 46 µM
Outline: as §1

[10] = Quantitative highthroughput screen to assess conditional lethalithy of SEM cells grown in RPMI1640 with unreated serum (RPMI+s) (AID 1963883); further: nearly all actives have a fitted effect of over 35% in size
Outline: as §1

[11] = Quantitative highthroughput screen to assess conditional lethalithy of SEM cells grown in RPMI1640 with dialyzed fetal bovine serum (RPMI+ds) (AID 1963884); further: nearly all actives have a fitted effect of over 35% in size; on Viability: series mostly up to about 46 µM
Outline: as §1

[12] = Cellular viability qHTS for adrenocortical cancer (ACC) cell line SW-13 (AID 1963989); settings: SW-13 ACC cells viability, CellTiter-Glo, 48 h; activity (max response): stronger effect = lower value; further: nearly all actives have a fitted effect of over 65% in size;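 on activity (max response): cells grown in serum-free medium with ITS supplement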
Outline: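 Luminescent ATP read-out (CellTiter-Glo, 20 min at room temperature) measured metabolically competent SW-13 cells after 48 h compound treatment. Final concentrations spanned up to 46 uM; bortezomib served as positive control.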

[13] = Cellular viability qHTS for adrenocortical cancer (ACC) cell line NCI-H295R (AID 1963990); further: nearly all actives have a fitted effect of over 60% in size
Outline: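 IC50 and maximal efficacy derive from four-parameter logistic modelling of titration curves, with reads scaled between DMSO-only wells (0%) and doxorubicin hydrochloride (100% inhibition). Compounds spanned up to 46 uM over 48 h.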
Potency means the concentration at half of the fitted maximal effect.

| SMILES | Potency [1] | Potency [2] | Potency [3] | Potency [4] | Potency [5] | Potency [6] | Potency [7] | Potency [8] | Potency [9] | Potency [10] | Potency [11] | activity (max response) [12] | Potency [13] | Potency [12] |
| --- | --- | --- | --- | --- | --- | --- | --- | --- | --- | --- | --- | --- | --- | --- |
| COc1ccc([C@@H]2CNC(=O)C2)cc1OC1CCCC1 | inactive | inactive | inactive | inactive | inactive | inactive | inactive | inactive | inactive | inactive | inactive | -15.2% | inactive |  |
| Cc1ncc(-c2ccnc(Nc3ccc(S(C)(=O)=O)cc3)n2)n1C(C)C | 1.3 µM (active) and 1.66 µM (active) | 920 nM (active) and 934 nM (active) | 7.43 µM (active) | 5.9 µM (active) | 7.43 µM (active) | 20.9 µM (active) | 13.2 µM (active) | 13.2 µM (active) | 3.72 µM (active) | 3.32 µM (active) | 5.26 µM (active) |  | 7.08 µM (active) | 8.91 µM (active) |
| CN1C(C(=O)Nc2ccccn2)=C(O)c2sc(Cl)cc2S1(=O)=O | inactive | 16.6 µM (active) | inactive | inactive | inactive | inactive | inactive | inactive | inactive | inactive | inactive | -21.7% | inactive |  |
| CCC(C)CCCCC(=O)N[C@@H](CCN)C(=O)NC(C(=O)N[C@H](CCN)C(=O)N[C@@H]1CCNC(=O)C([C@@H](C)O)NC(=O)[C@@H](CCN)NC(=O)[C@@H](CCN)NC(=O)[C@@H](CC(C)C)NC(=O)[C@H](Cc2ccccc2)NC(=O)[C@H](CCN)NC1=O)[C@@H](C)O (stereo partly drawn) ({Octanoyl(6-Me)}-[Dab][ξThr(3R)][dDab][dDab][Dab]F[dL][dDab][dDab][ξThr(3R)]; lactam 4-C) | inactive | inactive | inactive | inactive | inactive | inactive | inactive | inactive | inactive | inactive | inactive | 3.16% | inactive |  |
